Calls of active or inactive are those of the source. The calls were made as follows: active = hit-call score of the fitted dose curve at least 0.9, where 1 is the maximum; inactive = score below 0.9.
Assays:
[1] = ATG_EGR_CIS: Attagene CIS-FACTORIAL HepG2 Assay for human Early Growth Response 1 (EGR1) (AID 2282938); conditions: HepG2 Attagene CIS-FACTORIAL EGR reporter mRNA; actives raise or lower the signal
Outline: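 HepG2 cells transiently transfected with cis-element-driven multiplexed reporter units, dosed for 24 h. EGR1-element reporter mRNA quantified by RT-PCR, 6-FAM labelling, HpaI digestion and capillary electrophoresis; bidirectional fit versus DMSO.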

[2] = ATG_M_19_CIS: Attagene CIS-FACTORIAL HepG2 Assay for M19 Transcription Factor (Internal Marker) (AID 2282939); conditions: HepG2 Attagene CIS-FACTORIAL M19 internal marker reporter; actives raise or lower the signal
Outline: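 Signals come from fluorescence of labelled reporter-specific PCR fragments resolved by capillary electrophoresis, following 24 h treatment of HepG2 cells transfected with cis-promoter reporter units; activity was fitted in both directions relative to DMSO.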

[3] = ATG_ERE_CIS: Attagene CIS-FACTORIAL HepG2 Assay for Estrogen Response Element (ERE) (AID 2282940); conditions: HepG2 ERE cis-reporter, Attagene RNA transcript; actives raise or lower the signal
Outline: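 Fluorescence of capillary-separated, FAM-labelled reporter cDNA fragments indicates reporter mRNA levels in HepG2 cells exposed to chemicals for 24 h. Transient transfection with cis-regulated units; data fitted in both directions against DMSO.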

[4] = ATG_Ets_CIS: Attagene CIS-FACTORIAL HepG2 Assay for human Erythroblast Transformation Specific (ETS) (AID 2282941); conditions: HepG2 ETS cis-reporter transcription, actives raise or lower the signal
Outline: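 Cis-regulated reporter mRNA induction in HepG2 (transient transfection), 24 h exposure, RT-PCR plus capillary electrophoresis detection; DMSO serves as negative control and baseline.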

[5] = target: Hepatocyte nuclear factor 3-beta (Homo sapiens) (UniProt Q9Y261); experiment: ATG_FoxA2_CIS: Attagene CIS-FACTORIAL HepG2 Assay for human Forkhead box A2 (FOXA2) (AID 2282942); conditions: HepG2 cis-reporter transcription factor activity, 24 h; actives raise or lower the signal
Sequence of Hepatocyte nuclear factor 3-beta (Homo sapiens) (Q9Y261 whole entry, looked up): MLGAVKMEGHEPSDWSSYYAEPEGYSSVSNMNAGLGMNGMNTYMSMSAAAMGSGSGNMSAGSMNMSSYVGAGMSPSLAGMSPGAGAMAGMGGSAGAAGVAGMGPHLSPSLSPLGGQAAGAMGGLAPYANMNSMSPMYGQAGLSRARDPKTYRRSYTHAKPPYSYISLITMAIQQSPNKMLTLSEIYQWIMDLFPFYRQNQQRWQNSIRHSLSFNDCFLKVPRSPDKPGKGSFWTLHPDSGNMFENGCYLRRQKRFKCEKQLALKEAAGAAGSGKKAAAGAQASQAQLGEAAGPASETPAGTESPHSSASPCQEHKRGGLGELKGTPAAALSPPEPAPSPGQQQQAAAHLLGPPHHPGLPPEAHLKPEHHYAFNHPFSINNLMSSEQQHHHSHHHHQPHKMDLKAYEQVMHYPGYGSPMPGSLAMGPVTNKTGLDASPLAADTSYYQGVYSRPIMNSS
Outline: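 HepG2 transiently transfected with a multiplexed cis-promoter reporter library read endogenous FOXA2 activity. After 24 h compound exposure, reporter mRNA was quantified by RT-PCR, HpaI digestion and capillary electrophoresis. Bidirectional fit against DMSO.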

[6] = ATG_FoxO_CIS: Attagene CIS-FACTORIAL HepG2 Assay for human Forkhead box O (FoxO) (AID 2282943); conditions: HepG2 Attagene cis-reporter, FoxO element, mRNA; actives raise or lower the signal
Outline: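 HepG2 cells transiently transfected with cis-promoter-driven multiple reporter transcription units; 24 h after chemical dosing, reporter mRNA quantified by RT-PCR, fluorescent primer extension, HpaI digestion and capillary electrophoresis. Bidirectional fitting versus DMSO baseline.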

[7] = ATG_GATA_CIS: Attagene CIS-FACTORIAL HepG2 Assay for human GATA Binding Protein (AID 2282944); conditions: HepG2 GATA cis-element reporter, Attagene multiplex mRNA; actives raise or lower the signal
Outline: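 After transfecting HepG2 cells with multiple cis-regulated reporter units, chemicals are dosed for 24 h; isolated RNA undergoes RT-PCR and fluorescent labeling before capillary electrophoresis, with activity expressed against DMSO.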

[8] = ATG_GLI_CIS: Attagene CIS-FACTORIAL HepG2 Assay for human Zinc Finger Protein GLI1 (AID 2282945); conditions: HepG2, Attagene cis-factorial reporter mRNA, GLI element; actives raise or lower the signal
Outline: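 HepG2 cells transiently transfected with cis-promoter multiplexed reporter units report endogenous transcription factor activity. After 24 h chemical exposure, reporter mRNA was quantified by RT-PCR, 6-FAM labelling, HpaI digestion and capillary electrophoresis, with bidirectional fitting against DMSO.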

[9] = target: Bile acid receptor (Homo sapiens) (UniProt Q96RI1); experiment: ATG_IR1_CIS: Attagene CIS-FACTORIAL HepG2 Assay for human Nuclear Receptor Subfamily 1 Group H Member 4 (NR1H4), IR1 submotif (AID 2282946); conditions: IR1 reporter transcription, actives raise or lower the signal
Sequence of Bile acid receptor (Homo sapiens) (Q96RI1 whole entry, looked up): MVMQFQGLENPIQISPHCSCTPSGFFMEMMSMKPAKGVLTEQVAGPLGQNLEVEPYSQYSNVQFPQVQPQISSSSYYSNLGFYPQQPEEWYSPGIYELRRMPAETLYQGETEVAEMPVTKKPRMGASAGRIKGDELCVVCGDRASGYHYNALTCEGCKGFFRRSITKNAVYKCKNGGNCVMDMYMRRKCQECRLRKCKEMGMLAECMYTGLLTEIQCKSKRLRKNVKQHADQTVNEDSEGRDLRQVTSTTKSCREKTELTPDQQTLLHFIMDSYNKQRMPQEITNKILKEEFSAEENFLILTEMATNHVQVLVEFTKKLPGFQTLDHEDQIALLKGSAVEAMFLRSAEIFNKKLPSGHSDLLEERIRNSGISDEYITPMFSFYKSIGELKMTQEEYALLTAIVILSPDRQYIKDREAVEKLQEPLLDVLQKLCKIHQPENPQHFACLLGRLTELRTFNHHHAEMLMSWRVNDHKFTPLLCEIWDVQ
Outline: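 Readout: reporter transcript levels by RT-PCR with fluorescent capillary electrophoresis, from HepG2 cells transiently transfected with multiplexed cis-regulated reporters and dosed 24 h. Gain- or loss-of-signal fitted versus DMSO negative control.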

[10] = ATG_GRE_CIS: Attagene CIS-FACTORIAL HepG2 Assay for human Glucocorticoid Response Elements (GRE) (AID 2282947); conditions: HepG2 GRE cis-reporter, Attagene multiplex mRNA; actives raise or lower the signal
Outline: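 HepG2, transient cis-reporter transfection, 24 h. Reporter mRNA: RT-PCR then CE, fluorescence. Fit both directions vs DMSO.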

| Structure (SMILES) | outcome [1] | outcome [2] | outcome [3] | outcome [4] | outcome [5] | outcome [6] | outcome [7] | outcome [8] | AC50 [3] | outcome [9] | AC50 [9] | outcome [10] | AC50 [4] | AC50 [1] | AC50 [10] | AC50 [5] | AC50 [8] |
| --- | --- | --- | --- | --- | --- | --- | --- | --- | --- | --- | --- | --- | --- | --- | --- | --- | --- |
| CCCCCCCCCCCCBr | inactive | inactive | inactive | inactive | inactive | inactive | inactive | inactive | – | – | – | – | – | – | – | – | – |
| NNCCO | inactive | inactive | – | inactive | inactive | inactive | inactive | inactive | 25.4 µM (active) | inactive | – | – | – | – | – | – | – |
| CCC(C)(C#N)N=NC(C)(C#N)CC (stereo not given) | inactive | inactive | inactive | inactive | inactive | inactive | inactive | inactive | – | – | – | – | – | – | – | – | – |
| CCOC(=O)CCN(SN(C)C(=O)Oc1cccc2c1OC(C)(C)C2)C(C)C | inactive | inactive | inactive | inactive | inactive | inactive | inactive | inactive | – | – | 100 µM (active) | inactive | – | – | – | – | – |
| O=C(NC(=O)c1c(F)cccc1F)Nc1cc(Cl)c(Oc2ncc(C(F)(F)F)cc2Cl)c(Cl)c1 | inactive | inactive | inactive | inactive | inactive | inactive | inactive | inactive | – | inactive | – | inactive | – | – | – | – | – |
| CC(O)(CS(=O)(=O)c1ccc(F)cc1)C(=O)Nc1ccc(C#N)c(C(F)(F)F)c1 (stereo not given) | inactive | inactive | inactive | inactive | inactive | inactive | inactive | inactive | – | – | – | – | – | – | – | – | – |
| CCOC(=O)OC1=C(c2cc(C)ccc2C)C(=O)NC12CCC(OC)CC2 (stereo not given) | inactive | inactive | inactive | inactive | inactive | inactive | inactive | inactive | – | inactive | – | inactive | – | – | – | – | – |
| Brc1ccc(Oc2c(Br)cc(Br)cc2Br)c(Br)c1 | inactive | inactive | inactive | inactive | inactive | inactive | inactive | inactive | – | inactive | – | – | – | – | – | – | – |
| Cc1cccc(C)c1NC(=O)CN1CCCC1=O | inactive | inactive | inactive | inactive | inactive | inactive | inactive | inactive | – | inactive | – | – | – | – | – | – | – |
| CCOP(=O)(OCC)SCCSCC | inactive | inactive | inactive | inactive | inactive | inactive | inactive | inactive | – | – | – | – | – | – | – | – | – |
| NC(=O)c1ccc(N)nc1 | inactive | inactive | inactive | – | inactive | inactive | inactive | inactive | – | inactive | – | inactive | 100 µM (active) | – | – | – | – |
| O=C(Cc1ccccc1)OCCc1ccccc1 | inactive | inactive | inactive | inactive | inactive | inactive | inactive | inactive | – | – | – | – | – | – | – | – | – |
| CN(C)c1ccc(N=O)cc1 | – | inactive | inactive | inactive | inactive | inactive | inactive | inactive | – | – | 9.69 µM (active) | – | – | 13.5 µM (active) | 23.6 µM (active) | – | – |
| CCOP(=S)(OCC)SCS(=O)(=O)C(C)(C)C | inactive | inactive | inactive | inactive | inactive | inactive | inactive | inactive | – | – | 34.8 µM (active) | inactive | – | – | – | – | – |
| C1CN2CCN1CC2 | inactive | inactive | inactive | inactive | inactive | inactive | inactive | inactive | – | – | – | – | – | – | – | – | – |
| COC(F)(C(F)(F)C(F)(F)F)C(F)(C(F)(F)F)C(F)(F)F (stereo not given) | inactive | inactive | inactive | inactive | inactive | inactive | inactive | inactive | – | inactive | – | inactive | – | – | – | – | – |
| C=CC(F)(C(F)(F)F)C(F)(F)C(F)(F)F (stereo not given) | inactive | inactive | inactive | inactive | inactive | inactive | inactive | inactive | – | inactive | – | inactive | – | – | – | – | – |
| C[C@H]1C(=O)O[C@@H]2CCN3CC=C(COC(=O)[C@](C)(O)[C@]1(C)O)[C@H]23 | inactive | inactive | inactive | inactive | inactive | inactive | inactive | inactive | – | inactive | – | inactive | – | – | – | – | – |
| CCCCC(CC)C(=O)Cl (stereo not given) | inactive | inactive | inactive | inactive | inactive | inactive | inactive | inactive | – | inactive | – | – | – | – | – | – | – |
| O=S(=O)(F)C(F)(F)C(F)(F)C(F)(F)C(F)(F)F | inactive | inactive | inactive | inactive | inactive | inactive | inactive | inactive | – | inactive | – | inactive | – | – | – | – | – |
| ClCc1ccccc1CCl | – | inactive | inactive | – | – | inactive | inactive | – | – | – | 33.4 µM (active) | inactive | 15.7 µM (active) | 29.5 µM (active) | – | 33.4 µM (active) | 33.4 µM (active) |
| O=S1OC[C@@H]2[C@H](CO1)[C@]1(Cl)C(Cl)=C(Cl)[C@@]2(Cl)C1(Cl)Cl (stereo not given in full) | inactive | inactive | – | inactive | inactive | inactive | inactive | inactive | 2.77 µM (active) | inactive | – | – | – | – | – | – | – |
| C1CCC(C2CCCCC2)CC1 | inactive | inactive | inactive | inactive | inactive | inactive | inactive | inactive | – | inactive | – | – | – | – | – | – | – |
| N#Cc1ccc(Cl)cc1 | inactive | inactive | inactive | inactive | inactive | inactive | inactive | inactive | – | – | – | – | – | – | – | – | – |
| Cc1ccccc1OP(=O)(Oc1ccccc1)Oc1ccccc1 | inactive | inactive | – | inactive | inactive | inactive | inactive | inactive | 7.35 µM (active) | – | 23.7 µM (active) | inactive | – | – | – | – | – |

From PubChem BioAssay (EPA / NIEHS)
